This passage reports growth inhibition, inhibition and outcome results from PubChem BioAssay.

A short description of assay [1]: antimalarial activity against Dd2 strain (AID 2302;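 active = growth inhibition above 50% at the single 2 µM test dose, taken to imply half-maximal potency below 2 µM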;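 also: 0% = DMSO untreated growth and 100% = chloroquine plus artemisinin killed control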). Particulars: P. falciparum Dd2 in RBCs, LDH growth readout, 72 h; at 2 µM; stronger effect = higher value.
Assay [2] is described as follows: HepG2 cytotoxicity, primary screen, cytotoxicity control for P. falciparum antimalarial project, cell-based, ATP luminescence (AID 2303;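 active = inhibition above 50%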;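 also: 0% = DMSO wells and 100% = digitonin-killed cells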). Particulars: HepG2 viability, 24-48 h, at 10 µM, stronger effect = higher value.
The target of assay [3] is L-lactate dehydrogenase (Plasmodium falciparum (isolate CDC / Honduras)) (UniProt Q27743). The assay can be described thus: PfLDH activity inhibition – cell lysate, 3D7 strain, counter-screen for P. falciparum growth inhibition project (AID 2304).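 Also: 0% = vehicle and 100% = reference inhibitor.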 Particulars: P. falciparum 3D7 crude extract, LDH APAD/NBT absorbance; at 2 µM; stronger effect = higher value. For orientation: A counterscreen serves to expose hits that act by an unwanted route or on another target.

The nature of assay [4]: inhibition of 3D7 malaria parasite growth – strain 3D7 (AID 2306).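 Also: 0% = DMSO wells and 100% = chloroquine plus artemisinin control wells.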 Particulars: P. falciparum 3D7 erythrocytic growth, LDH absorbance, 72 h; at 2 µM; stronger effect = higher value.
Assay [5] concerns the target Calcium-dependent protein kinase 1 (Plasmodium falciparum (isolate 3D7)) (UniProt P62344). The assay can be described thus: PfCDPK1 kinase inhibitors, biochemical, TCAMS library (AID 1159585; cut-off not given, nearly all actives have IC50 up to about 0.98 µM;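 also: inhibitors leave more ATP so luminescence rises with inhibition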). Conditions: recombinant PfCDPK1, Kinase-Glo ATP depletion luminescence. In general terms: Kinase-Glo reads ATP consumption through a luciferase reaction.
Assay [6] deals with Plasmodium falciparum protein kinase 6 (PK6, PF3D7_1337100) (UniProt Q8IDW1). Nature of the assay: PfPK6 kinase inhibitors, biochemical, TCAMS library (AID 1159586). Particulars: recombinant PfPK6, Kinase-Glo ATP depletion luminescence.
The target in assay [7] is Protein kinase 7 (PK7), Plasmodium falciparum 3D7 (PF3D7_0213400) (UniProt Q7YTF7). Nature of the assay: inhibition of Plasmodium PK7 catalytic activity – biochemical, TCAMS antimalarial set, Kinase-Glo luminescence (AID 1159587). Particulars: recombinant PfPK7, Kinase-Glo ATP depletion luminescence.
Assay [8] deals with Calcium-dependent protein kinase 4 (Plasmodium falciparum (isolate 3D7)) (UniProt Q8IBS5). Nature of the assay: PfCDPK4 kinase inhibitors, biochemical, TCAMS library (AID 1159588; cut-off not given, nearly all actives have IC50 up to about 0.91 µM). Conditions: recombinant PfCDPK4, Kinase-Glo ATP depletion luminescence.

Unmarked numbers belong to inactive results. For part of these data: Results with a measured potency or affinity are listed apart. Calls of active or inactive are those of the source. Unless noted, no rule for the calls is given here.

L-lactate dehydrogenase (Plasmodium falciparum (isolate CDC / Honduras)), sequence (Q27743 whole entry, looked up): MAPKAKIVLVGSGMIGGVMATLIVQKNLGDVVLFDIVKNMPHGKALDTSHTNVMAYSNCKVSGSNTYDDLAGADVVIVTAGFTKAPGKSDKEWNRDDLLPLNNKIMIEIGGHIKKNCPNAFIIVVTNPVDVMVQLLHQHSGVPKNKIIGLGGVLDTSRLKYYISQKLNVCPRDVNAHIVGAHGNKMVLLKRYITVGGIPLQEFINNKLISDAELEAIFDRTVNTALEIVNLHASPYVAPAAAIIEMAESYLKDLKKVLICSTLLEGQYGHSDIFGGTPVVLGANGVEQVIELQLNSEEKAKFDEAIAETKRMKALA
Protein kinase 7 (PK7), Plasmodium falciparum 3D7 (PF3D7_0213400), sequence (Q7YTF7 1-343): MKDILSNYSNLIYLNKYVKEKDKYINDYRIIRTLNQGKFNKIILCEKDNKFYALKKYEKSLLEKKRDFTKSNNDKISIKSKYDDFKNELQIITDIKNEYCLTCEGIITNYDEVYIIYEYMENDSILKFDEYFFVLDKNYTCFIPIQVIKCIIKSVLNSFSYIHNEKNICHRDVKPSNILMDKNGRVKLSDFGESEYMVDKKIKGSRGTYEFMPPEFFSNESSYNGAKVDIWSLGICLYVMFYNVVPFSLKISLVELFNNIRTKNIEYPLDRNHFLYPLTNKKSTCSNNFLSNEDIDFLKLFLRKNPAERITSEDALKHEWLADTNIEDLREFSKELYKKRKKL
Calcium-dependent protein kinase 1 (Plasmodium falciparum (isolate 3D7)), sequence (P62344 whole entry, looked up): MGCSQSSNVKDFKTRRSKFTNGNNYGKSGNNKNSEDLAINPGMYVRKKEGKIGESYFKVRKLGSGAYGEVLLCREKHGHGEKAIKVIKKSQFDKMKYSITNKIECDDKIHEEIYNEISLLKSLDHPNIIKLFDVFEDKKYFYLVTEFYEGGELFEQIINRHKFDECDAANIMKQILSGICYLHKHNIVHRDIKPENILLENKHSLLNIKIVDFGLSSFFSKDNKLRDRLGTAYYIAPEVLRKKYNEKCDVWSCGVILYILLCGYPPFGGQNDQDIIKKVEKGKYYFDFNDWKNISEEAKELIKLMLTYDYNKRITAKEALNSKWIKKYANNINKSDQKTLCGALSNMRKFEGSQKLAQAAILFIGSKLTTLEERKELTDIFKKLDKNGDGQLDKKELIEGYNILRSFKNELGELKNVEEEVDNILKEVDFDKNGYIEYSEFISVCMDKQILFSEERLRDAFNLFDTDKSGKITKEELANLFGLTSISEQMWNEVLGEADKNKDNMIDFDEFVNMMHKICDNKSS
Calcium-dependent protein kinase 4 (Plasmodium falciparum (isolate 3D7)), sequence (Q8IBS5 whole entry, looked up): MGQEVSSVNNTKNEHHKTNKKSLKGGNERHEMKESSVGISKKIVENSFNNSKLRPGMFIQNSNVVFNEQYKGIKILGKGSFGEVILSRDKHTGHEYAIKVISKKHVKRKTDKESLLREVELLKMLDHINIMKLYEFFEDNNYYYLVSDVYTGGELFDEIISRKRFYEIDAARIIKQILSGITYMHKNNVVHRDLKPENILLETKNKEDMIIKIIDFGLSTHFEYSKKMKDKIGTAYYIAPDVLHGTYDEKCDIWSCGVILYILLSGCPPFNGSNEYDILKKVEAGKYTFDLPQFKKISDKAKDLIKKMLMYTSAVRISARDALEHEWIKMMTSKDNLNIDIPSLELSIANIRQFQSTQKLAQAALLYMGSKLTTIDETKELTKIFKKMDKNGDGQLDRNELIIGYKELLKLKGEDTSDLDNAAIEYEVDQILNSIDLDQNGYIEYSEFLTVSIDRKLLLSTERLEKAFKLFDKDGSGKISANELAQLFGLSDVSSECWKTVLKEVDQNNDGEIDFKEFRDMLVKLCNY
Plasmodium falciparum protein kinase 6 (PK6, PF3D7_1337100), sequence (Q8IDW1 1-305): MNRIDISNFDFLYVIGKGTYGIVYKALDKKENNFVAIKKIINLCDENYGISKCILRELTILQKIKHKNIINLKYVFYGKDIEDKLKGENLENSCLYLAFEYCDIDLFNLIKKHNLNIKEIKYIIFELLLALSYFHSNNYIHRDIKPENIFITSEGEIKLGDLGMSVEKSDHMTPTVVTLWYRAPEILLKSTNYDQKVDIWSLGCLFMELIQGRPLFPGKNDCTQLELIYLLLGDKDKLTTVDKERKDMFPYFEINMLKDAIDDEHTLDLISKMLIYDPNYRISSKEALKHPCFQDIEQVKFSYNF

One may read the inhibition as the change of the read-out against control, counted positive when it falls. Consider `O=C(/C=C/c1ccc(Cl)c(Cl)c1)NCCCCCN1CCC(NC(=O)Nc2ccc(Cl)c(C(F)(F)F)c2)CC1`, for which the growth inhibition in assay [1] is 19%; in assay [4], 99% (active). Besides, the inhibition in assay [2] was 76% (active); in assay [3], -1%. The outcome in assay [5], in assay [6], in assay [7] and in assay [8] was inactive.
Take `CC(C)(C)C(=O)Nc1c(-c2cc(=O)oc3cc4c(cc23)CCC4)oc2ccccc12`: the growth inhibition is 100% (active) in assay [1] and 101% (active) in assay [4]. The inhibition was -5% in assay [2] and 3% in assay [3]. Further, the result in assay [5], in assay [6], in assay [7] and in assay [8] was inactive.
Regarding `O=C(Nc1ccc(Cl)c(Cl)c1)Nc1ccccc1N1CCNCC1`, the growth inhibition in assay [1] is 22%; in assay [4], 101% (active). The figures for the inhibition in assay [2] and in assay [3] were 17% and 1%, respectively. The result in assay [5], in assay [6], in assay [7] and in assay [8] was inactive.
For `C#CC(C)(CO)N1CCCC1` (stereo not drawn), the figures for the growth inhibition in assay [1] and in assay [4] were 1% and 95% (active), respectively. The inhibition in assay [2] was 10%; in assay [3] it was -4%. The result in assay [5], in assay [6], in assay [7] and in assay [8] was inactive.
As for `O=C(Nc1ccc(F)cc1)c1ccc(C(=O)NC2CCN(CC3CCCCC3)CC2)cc1`, the growth inhibition was 0% in assay [1] and 99% (active) in assay [4]. For the same compound, the inhibition in assay [2] is 34%; in assay [3] it was -7%. Further, the result in assay [5], in assay [6], in assay [7] and in assay [8] was inactive.
Regarding `FC(F)(F)c1ccc2nc(-c3ccc(-c4ccc(CNCCN5CCNCC5)cc4)s3)[nH]c2c1`, the growth inhibition is 79% (active) in assay [1] and 94% (active) in assay [4]. Besides, the results for the inhibition in assay [2] and in assay [3] were 17% and -2%, respectively. The outcome in assay [5], in assay [6], in assay [7] and in assay [8] was inactive.
Regarding `COc1ccc2ncc(F)c([C@@H](O)CN3CCC(NCc4cc5c(cn4)OCCO5)CC3)c2c1`, the growth inhibition in assay [1] was 98% (active); in assay [4], 100% (active). The results for the inhibition in assay [2] and in assay [3] were -4% and -7%, respectively. The outcome in assay [5], in assay [6], in assay [7] and in assay [8] was inactive.
In the case of `O=C(c1cc(C(=O)Nc2ccccc2F)c(=O)n(-c2ccccc2F)c1)c1cc(Cl)ccc1O`, the results for the growth inhibition in assay [1] and in assay [4] were 80% (active) and 98% (active), respectively. Besides, the values for the inhibition in assay [2] and in assay [3] were 2% and 5%, respectively. Moreover, the outcome in assay [5], in assay [6], in assay [7] and in assay [8] was inactive.
Take `CC(C)(C)c1ccc(CNCC(C)(C)c2nc(-c3ccc(Cl)c(O)c3)c(-c3ccnc(N)n3)[nH]2)cc1`: the growth inhibition was 54% (active) in assay [1] and 100% (active) in assay [4]. Besides, the values for the inhibition in assay [2] and in assay [3] were 28% and -7%, respectively. The outcome in assay [5], in assay [6], in assay [7] and in assay [8] was inactive.
Turning to `COc1ccc2c(OC)ccc(CNCCCCCCNCc3ccc(OC)c4ccc(OC)cc34)c2c1`, the values for the growth inhibition in assay [1] and in assay [4] were 98% (active) and 102% (active), respectively. Further, the inhibition in assay [2] is 100% (active); in assay [3] it was -3%. For the same compound, the outcome in assay [5], in assay [6], in assay [7] and in assay [8] was inactive.
Turning to `COc1cc(CNCCCCCCNCc2cc(OC)c(OC)c3ccccc23)c2ccccc2c1OC`, the growth inhibition in assay [1] and in assay [4] was 100% (active) each time. The inhibition is 100% (active) in assay [2] and -1% in assay [3]. Besides, the result in assay [5], in assay [6], in assay [7] and in assay [8] was inactive.
As for `COCCNCc1cccc(-c2ccccc2CN(C(=O)c2ccc3c(c2)OCO3)c2ccc(OC)cc2)c1`, the growth inhibition in assay [1] was 46%; in assay [4], 90% (active). Further, the inhibition in assay [2] is 6%; in assay [3], 2%. The outcome in assay [5], in assay [6], in assay [7] and in assay [8] was inactive.
With `COc1ccc2nccc([C@@H](O)CN3CCC(NC(=O)/C=C/c4c[nH]c5c(C)cccc45)CC3)c2c1`, the growth inhibition in assay [1] is 88% (active); in assay [4] it was 101% (active). The inhibition was 23% in assay [2] and 4% in assay [3]. In addition, the result in assay [5], in assay [6], in assay [7] and in assay [8] was inactive.
`O=C(Nc1cccc(-c2ccc(-c3nc4ccccc4[nH]3)cc2)c1)c1cccnc1`: the growth inhibition in assay [1] was 1%; in assay [4] it was 100% (active). In addition, the inhibition in assay [2] was 18%; in assay [3], -5%. For the same compound, the result in assay [5], in assay [6], in assay [7] and in assay [8] was inactive.
On to `O=C(Nc1ccc(OC(F)(F)F)cc1)NC1CCN(c2ccnc3ccccc23)CC1`, for which the growth inhibition in assay [1] is 40%; in assay [4], 101% (active). For the same compound, the inhibition in assay [2] is 40%; in assay [3], -7%. The outcome in assay [5], in assay [6], in assay [7] and in assay [8] was inactive.
Turning to `Cc1cc(N)cc2[nH]c(-c3ccc(N)cc3)nc12`, the results for the growth inhibition in assay [1] and in assay [4] were 75% (active) and 96% (active), respectively. Moreover, the results for the inhibition in assay [2] and in assay [3] were -7% and -11%, respectively. For the same compound, the result in assay [5], in assay [6], in assay [7] and in assay [8] was inactive.
Take `NC1=NC2(CCCCC2)N(Cc2ccc(Cl)c(Cl)c2)C(N)=N1`: the growth inhibition in assay [1] is 76% (active); in assay [4] it was 86% (active). Moreover, the values for the inhibition in assay [2] and in assay [3] were 22% and -3%, respectively. The result in assay [5], in assay [6], in assay [7] and in assay [8] was inactive.
In the case of `Cc1ccc2oc3cc(-c4nn[nH]n4)ccc3c(=O)c2c1`, the growth inhibition in assay [1] was 96% (active); in assay [4], 97% (active). The inhibition was 2% in assay [2] and -6% in assay [3]. Moreover, the result in assay [5], in assay [6], in assay [7] and in assay [8] was inactive.
On to `COC(=O)c1cccc(CNCc2cccc(-c3cccc(-c4nc5ccc(F)cc5[nH]4)c3)c2)c1`, for which the growth inhibition is 52% (active) in assay [1] and 101% (active) in assay [4]. Further, the inhibition in assay [2] is 27%; in assay [3] it was 1%. Also, the result in assay [5], in assay [6], in assay [7] and in assay [8] was inactive.
Turning to `O=C(CCc1cnc[nH]1)Nc1cccc(-c2ccc(-c3nc4ccccc4[nH]3)s2)c1`, the growth inhibition in assay [1] is 37%; in assay [4], 92% (active). The inhibition in assay [2] is 11%; in assay [3] it was 0%. The result in assay [5], in assay [6], in assay [7] and in assay [8] was inactive.
Consider `Cc1cc(Nc2cccc(C(F)(F)F)c2)nc2ccc(NC(=O)c3ccc(=O)[nH]c3)cc12`, for which the values for the growth inhibition in assay [1] and in assay [4] were 60% (active) and 101% (active), respectively. The inhibition in assay [2] was 21%; in assay [3], 0%. Also, the outcome in assay [5], in assay [6], in assay [7] and in assay [8] was inactive.
